From PubChem
H9c2 protect – cardioprotection against H2O2-induced cell death, primary screen, uHTS, H9c2 cells, ATPLite luminescence; AID 588492, 2011; 0.63% of 360,000 active; protection from H2O2 cell death, % at 20 µM; H9c2 cardiomyocytes, H2O2 injury protection, 2 h;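 active = compounds giving at least 50% protection of heart cells from peroxide-induced death in the single-dose screen, raw or plate-pattern-corrected value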;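 also: 0% = DMSO wells with peroxide and 100% = DMSO wells without peroxide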
Neddyl block – inhibitors of cullin neddylation, primary screen, biochemical, TR-FRET, uHTS, NAE and Ubc12; NEDD8-conjugating enzyme Ubc12 (Homo sapiens) + NEDD8-activating enzyme E1 regulatory …; inhibition, % at 25 µM; 0.58% of 360,000 active; AID 651699, 2012; in the data active = inhibition above about 36%
Target sequence (P61081 whole entry, looked up): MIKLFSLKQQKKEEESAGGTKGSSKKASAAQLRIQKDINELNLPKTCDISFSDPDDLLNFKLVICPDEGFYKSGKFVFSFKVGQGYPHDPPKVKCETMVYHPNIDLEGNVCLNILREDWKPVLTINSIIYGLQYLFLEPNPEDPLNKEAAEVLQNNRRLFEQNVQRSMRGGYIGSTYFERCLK
Target sequence (Q13564 whole entry, looked up): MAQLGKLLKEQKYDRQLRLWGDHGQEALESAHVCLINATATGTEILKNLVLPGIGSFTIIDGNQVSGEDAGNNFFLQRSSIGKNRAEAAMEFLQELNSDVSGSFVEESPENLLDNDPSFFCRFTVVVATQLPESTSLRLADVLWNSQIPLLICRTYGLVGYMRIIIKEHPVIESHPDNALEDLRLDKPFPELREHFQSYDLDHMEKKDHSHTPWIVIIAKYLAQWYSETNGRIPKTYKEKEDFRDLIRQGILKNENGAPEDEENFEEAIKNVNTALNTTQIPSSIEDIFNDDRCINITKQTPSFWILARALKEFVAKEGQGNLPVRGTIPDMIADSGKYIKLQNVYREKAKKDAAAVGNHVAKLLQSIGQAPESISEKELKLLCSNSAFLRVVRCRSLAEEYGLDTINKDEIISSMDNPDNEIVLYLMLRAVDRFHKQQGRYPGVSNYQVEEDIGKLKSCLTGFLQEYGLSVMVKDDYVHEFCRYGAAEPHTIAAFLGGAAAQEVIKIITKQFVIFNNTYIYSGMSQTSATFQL
GRK2 aptamer HTS – compounds blocking aptamer binding on GRK2 – biochemical, human GRK2, bead flow cytometry, HTS, primary screen; FAM-aptamer displacement from GRK2; inhibition of aptamer binding, % at 10 µM; 0.59% of 330,000 active;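 active = inhibition of aptamer binding above 40%, roughly 3 SD of noise, on plates passing a quality check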;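 also: median bead fluorescence of bound FAM aptamer so fluorescent compounds give negative values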
HDAC3 inh – HDAC3 deacetylase inhibitors, primary screen, biochemical, fluorescence, cell-free homogeneous; 0.15% of 320,000 active; inhibition, % at 8.3 µM; recombinant HDAC3, fluorogenic peptide/trypsin coupled; AID 2718, 2010; Histone deacetylase 3 (Homo sapiens), O15379; in the data active = inhibition above about 26%, passing the limit was not always enough; inconclusive = no clear call, values can overlap the other calls
GRK2 inh confirm – GRK2 aptamer-displacing inhibitors, retest, confirmation, biochemical, cherry pick 1, bead flow cytometry; shares compounds with GRK2 aptamer HTS; bead-bound GRK2, FAM-aptamer displacement; aptamer displacement, % at 10 µM; 4% of 2,000 active; AID 504451, 2011;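 active = aptamer displacement above 40%, near three times the noise of non-fluorescent compounds, on plates passing quality checks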;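 also: negative values mostly reflect intrinsic compound fluorescence rather than true enhancement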
FAM quench CP1 – aptamer fluorescence quenching in GRK2 counter-screen. Carboxyfluorescein RNA aptamer on beads, flow cytometry quenching; stronger effect = lower value. AID 504580. fluorescence response (% of DMSO), % at 10 µM. 2,000 tested, under 10 active. shares compounds with GRK2 aptamer HTS;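 active = compounds that quench the bead-bound fluorescent RNA probe, cutting fluorescence to under half of the solvent control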;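 also: counterscreen run without GRK2 so only probe quenching by compound is measured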
GRK2 confirm 2 – GRK2 aptamer-displacing inhibitors, hit retest, confirmation, biochemical, cherry pick 2, bead flow cytometry | shares compounds with GRK2 aptamer HTS | bead-bound GRK2, FAM-aptamer displacement | inhibition of aptamer binding, % at 10 µM | 360 tested, under 10 active;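 active = inhibition of aptamer binding above 40%, about triple the noise seen with nonglowing compounds, on plates passing quality control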;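 also: negative values mostly come from compounds that fluoresce themselves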
FAM quench SP – quenches fluorescent RNA aptamer, GRK2 hit artifact; shares compounds with GRK2 aptamer HTS; carboxyfluorescein RNA aptamer beads, flow cytometry quenching; stronger effect = lower value; fluorescence response vs DMSO, % at 10 µM; 360 tested, under 10 active; AID 588494;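 active = response vs DMSO under 50%, meaning signal dropped by over half, treated as fluorescence quencher; inconclusive = no clear call, values can overlap the other calls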;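 also: labelled aptamer on streptavidin beads without GRK2 as a quench counter-screen; 100% = bead fluorescence of DMSO wells and lower means quenching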
The depositor's hits bear a star; ? = inconclusive; / = no result given. Most compounds without a hit are left out; they make up all but 1.8% or so of the library.

SMILES	H9c2 protect	Neddyl block	GRK2 aptamer HTS	HDAC3 inh	GRK2 inh confirm	FAM quench CP1	others
O=C(NCc1cccnc1)C1CCCN(Cc2cnn(-c3ccccc3)c2-n2cccc2)C1 (stereo unspecified)	4	4	0	4	-1	103
O=C(NCCC1=CCCCC1)C1CCN(c2nnc(-n3cccc3)s2)CC1	1	9	3	1	-2	98
Cc1ccc(Cn2c(SC3CCOC3=O)nc3ccccc3c2=O)cc1 (stereo unspecified)	21	0	43*	1	/	/	GRK2 confirm 2=-2;FAM quench SP=99
COc1ccccc1C(=O)C1CCCN(C(=O)Nc2ccccc2F)C1 (stereo unspecified)	-10	2	0	-11	/	/
O=C(Oc1cccc2ccccc12)c1ccccc1	-9	2	/	/	/	/
CCc1nn(C(CC)C(=O)NCC(C)c2ccccc2)c(=O)c2cc3occc3n12 (stereo unspecified)	0	2	/	/	/	/
CC1(c2ccc3ccccc3c2)NC(=O)N(CC(=O)N2CCN(c3ccccc3O)CC2)C1=O (stereo unspecified)	-6	5	3	4	4	105
COc1ccc(-c2ccc3c(c2)c(-c2cccs2)c(-c2cc(OC)cc(OC)c2)n3C)cc1	-5	-32	1	6	/	/
CC[C@]12c3[nH]c4cc(CCC(=O)N(C)C)ccc4c3CCN1C(=O)[C@@H](CC(=O)NCCC1=CCCCC1)C[C@@H]2C(=O)N1CCN(C(=O)C2CC2)CC1	4	-4	2	/	/	/
COc1ccc(NC(=O)Nc2sc(=S)n(C)c2C)cc1	4	-4	98*	6	-3	96
O=C(O)c1ccc2c(c1)C(=O)/C(=C\c1ccco1)C2=O	7	-15	58*	5	-4	94
CN1C2=CC=CC=CC2=[N+](C)C12C([N+](=O)[O-])=CC(=[N+]([O-])[O-])C=C2[N+](=O)[O-] (stereo unspecified)	-2	-45	48*	-1	3	100
NS(=O)(=O)c1cccc(NC(=O)CSc2nnc(-c3ccncc3)n2C2CC2)c1	12	-4	3	-4	/	/
O=C(Oc1ccc(=O)n(-c2ccccc2)n1)c1ccc(Cl)cc1	35	3	0	17	/	/
CC(=O)c1cc2c(cc1NC(=O)C1CN(C(C)=O)c3ccccc3O1)OCO2 (stereo unspecified)	23	20	26	1	0	104
O=C(CC(Cc1ccccc1)C(=O)O)Nc1ccc(Cl)c(Cl)c1 (stereo unspecified)	0	-1	99*	5	-2	100
Cn1cc(C(=O)c2ccc(Cl)cc2Cl)cc1C(=O)O	16	2	0	4	/	/
Cc1ccccc1C(=O)N1CCC(C(=O)N(C)CC(=O)Nc2cccc(F)c2)CC1	0	-7	51*	-4	/	/	GRK2 confirm 2=18;FAM quench SP=102
O=C(c1cncc(Br)c1)N1CCN(c2ccc(N3CCOCC3)nn2)CC1	-4	30	0	-10	/	/
Cc1cc(Cl)ccc1OCCCC(=O)N1CCN(C(=O)c2ccco2)CC1	-3	1	78*	-1	-1	100
COc1ccc(OC(C)C(=O)Nc2ccc([N+](=O)[O-])cc2)cc1 (stereo unspecified)	1	-26	0	4	/	/
Cc1ccc(S(=O)(=O)c2nc(S(=O)(=O)c3ccc(C)cc3)c(N3CCN(CCO)CC3)s2)cc1	15	-5	0	0	-3	97
COc1ccc([C@H]2Cc3cccc(O)c3C(=O)O2)cc1O	-5	25	85*	4	-2	104
Cc1ccc(C(=O)Nc2nc(-c3ccccn3)cs2)o1	47	4	0	/	/	/
Cc1cc(C(=O)Nc2nc(-c3ccccn3)cs2)ccc1[N+](=O)[O-]	47	-26	2	-3	/	/
SMILES	H9c2 protect	Neddyl block	GRK2 aptamer HTS	HDAC3 inh	GRK2 inh confirm	FAM quench CP1	others
C[C@@H]1CN([C@@H](C)CO)C(=O)CCCn2nncc2CO[C@H]1CN(C)S(=O)(=O)c1cn(C)cn1	12	3	/	/	/	/
COCCn1c(=S)[nH]c2cc(C(=O)N3CCN(Cc4ccc5c(c4)OCO5)CC3)ccc2c1=O	1	-2	45*	-9	2	101
COC(=O)C1=C(C(=O)OC)[C@@H]2Nc3ccccc3[C@@]23C[C@@H](C(=O)OC)N(C(=O)c2ccco2)C3=N1	16	-33	1	-8	/	/
CCOCc1cnc(C)nc1NCC(=O)c1c(C)[nH]c2ccccc12	-8	-2	56*	9	-1	100
CCN(CC(=O)Nc1c(F)cccc1F)C(=O)c1ccc2ccccc2n1	-2	2	0	-3	/	/
Cc1ccc2oc(C(=O)N(C)Cc3ccon3)c(C)c2c1	-3	1	92*	1	-1	104
NC(=O)c1sc2nc3c(cc2c1N)CCCCCC3	-7	5	75*	-6	9	96
Cc1cc(C(F)F)nn1CC(=O)NC1C(=O)N2C(C(=O)O)=C(CSc3nnnn3C)CSC12 (stereo unspecified)	-1	7	9	-2	/	/
Cc1cc(NC(=O)CSc2nc(-c3cccs3)cc(C(F)(F)F)n2)no1	3	2	45*	-1	1	92
O=C(OCc1ccccc1)/C(=C/c1cccc(Br)c1)NC(=O)c1ccco1	-6	-3	0	10	/	/
Cc1ccccc1CS(=O)(=O)CC(O)CN1CCCC1=O (stereo unspecified)	11	-5	5	0	/	/
COC(=O)CNC(=O)COC(=O)/C=C/c1ccccc1[N+](=O)[O-]	9	-10	0	2	/	/
O=C(NNC(=O)c1ccccc1F)c1ccc(S(=O)(=O)N2CCCCC2)cc1	-6	-3	0	5	/	/
COc1ccc(OC)c(C2=NO[C@@H]3C(=O)N(c4cc(Cl)ccc4OC)C(=O)[C@H]23)c1	5	22	2	-6	/	/	GRK2 confirm 2=5;FAM quench SP=?
CN1CCN(C(=O)CCc2nc3ccccc3c(=O)[nH]2)CC1	34	-6	2	-9	/	/
CCc1noc(C)c1C(=O)NNC(=O)COc1ccc(C)cc1	-2	5	2	-3	/	/
COc1ccc(NC2CCCN(C(=O)C3=NNC(=O)CC3)C2)cc1 (stereo unspecified)	-2	-4	/	/	/	/
Cc1ccc(C)c(NC(=O)c2cnn3ccccc23)c1	6	11	28	0	-1	101
